# In PubChem BioAssay (Tox21):
# Where “and” joins values, the source holds several entries; their conditions need not be identical. Equal entries are not always repeated. Where a structure was tested more than once in an assay, its records may differ in their call. Calls of active or inactive are those of the source. Entries that show only a call come without a potency. Unless noted, calls come from the whole dose curve; as a rule, active = well fitted curve in the direction sought with a large enough effect in the repeat runs; inconclusive = weak or mixed curves; inactive = no such curve, though single readings can be large; an effect the other way counts as inactive or inconclusive.
# Assays:
# [1] = qHTS assay to identify small molecule antagonists of the thyroid receptor (TR) signaling pathway - cell viability counter screen (AID 743064); note: nearly all actives have a fitted effect of over 50% in size; note: potency is the fitted concentration of half-maximal effect
# Procedure, shortened: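 In-well cytotoxicity read by CellTiter-Fluor (30 min, 37 C) following 23.5 h exposure of GH3 cells bearing a TRE-luciferase sensor. Compounds were added alongside 1 nM (final) T3 to drive TR transactivation.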
# [2] = qHTS assay to identify small molecule antagonists of the thyroid receptor (TR) signaling pathway (AID 743065); note: nearly all actives have a fitted effect of over 55% in size; note: potency is the fitted concentration of half-maximal effect
# Procedure, shortened: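 Antagonism measured as loss of luciferase signal in GH3 cells stably carrying a TRE-luciferase reporter, co-treated with compound and T3 (1 nM final) for 23.5 h at 37 C. Viability was read in the same well by CellTiter-Fluor.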
# [3] = tested on: thyroid hormone receptor (rat, GH3 cells); assay: qHTS assay to identify small molecule agonists of the thyroid receptor (TR) signaling pathway (AID 743066; calls by dose curve)
# [4] = qHTS assay to identify small molecule antagonists of the estrogen receptor alpha (ER-alpha) signaling pathway - cell viability counter screen (AID 743074; calls by dose curve;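 note: HEK293 cells carrying ER-alpha-UAS-bla reporter stimulated with 17beta-estradiol; nearly all actives have a fitted effect of over 45% in size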)
# [5] = biological target: Estrogen receptor (Homo sapiens) (UniProt P03372); assay: qHTS assay to identify small molecule agonists of the estrogen receptor alpha (ER-alpha) signaling pathway (AID 743075; calls by dose curve;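 note: HEK293 GripTite cells with ER-alpha and UAS-driven beta-lactamase reporter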; note: potency is the fitted concentration of half-maximal effect)
# Sequence of Estrogen receptor (Homo sapiens) (P03372 whole entry, looked up): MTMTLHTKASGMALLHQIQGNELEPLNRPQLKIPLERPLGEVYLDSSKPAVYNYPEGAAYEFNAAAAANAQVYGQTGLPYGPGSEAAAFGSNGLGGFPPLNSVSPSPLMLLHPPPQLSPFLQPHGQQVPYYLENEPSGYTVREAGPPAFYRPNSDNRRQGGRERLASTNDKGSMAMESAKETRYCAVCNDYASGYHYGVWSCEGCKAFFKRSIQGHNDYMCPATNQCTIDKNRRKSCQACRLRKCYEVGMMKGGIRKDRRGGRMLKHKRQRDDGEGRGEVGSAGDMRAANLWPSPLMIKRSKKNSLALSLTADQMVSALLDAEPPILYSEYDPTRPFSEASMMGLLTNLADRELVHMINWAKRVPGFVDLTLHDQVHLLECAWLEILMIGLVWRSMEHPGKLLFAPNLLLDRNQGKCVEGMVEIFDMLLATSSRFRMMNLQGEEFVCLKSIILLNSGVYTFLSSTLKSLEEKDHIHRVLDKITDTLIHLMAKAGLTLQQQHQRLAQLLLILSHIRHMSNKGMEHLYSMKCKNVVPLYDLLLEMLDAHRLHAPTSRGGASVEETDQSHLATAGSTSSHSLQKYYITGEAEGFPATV
# [6] = qHTS assay to identify small molecule antagonists of the estrogen receptor alpha (ER-alpha) signaling pathway using the BG1 cell line (AID 743080; calls by dose curve; note: nearly all actives have a fitted effect of over 25% in size; note: potency is the fitted concentration of half-maximal effect)
# Procedure, shortened: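 Antagonist mode: compounds in DMSO were pinned onto BG1-Luc-4E2 cells alongside 17beta-estradiol agonist, incubated 21.5 h, and ERE-driven luciferase measured with ONE-Glo. Cytotoxicity was multiplexed using CellTiter-Fluor fluorescence.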
# [7] = qHTS assay to identify small molecule antagonists of the estrogen receptor alpha (ER-alpha) signaling pathway using the BG1 cell line - cell viability counter screen (AID 743081);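 note: compound given together with 17beta-estradiol as the ER stimulus; nearly all actives have a fitted effect of over 45% in size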; note: potency is the fitted concentration of half-maximal effect
# Aromatase (Homo sapiens) = Aromatase (Homo sapiens) (UniProt P11511); assay: qHTS assay to identify aromatase inhibitors (AID 743083); note: nearly all actives have a fitted effect of over 55% in size; note: potency is the fitted concentration of half-maximal effect
# Sequence of Aromatase (Homo sapiens) (P11511 whole entry, looked up): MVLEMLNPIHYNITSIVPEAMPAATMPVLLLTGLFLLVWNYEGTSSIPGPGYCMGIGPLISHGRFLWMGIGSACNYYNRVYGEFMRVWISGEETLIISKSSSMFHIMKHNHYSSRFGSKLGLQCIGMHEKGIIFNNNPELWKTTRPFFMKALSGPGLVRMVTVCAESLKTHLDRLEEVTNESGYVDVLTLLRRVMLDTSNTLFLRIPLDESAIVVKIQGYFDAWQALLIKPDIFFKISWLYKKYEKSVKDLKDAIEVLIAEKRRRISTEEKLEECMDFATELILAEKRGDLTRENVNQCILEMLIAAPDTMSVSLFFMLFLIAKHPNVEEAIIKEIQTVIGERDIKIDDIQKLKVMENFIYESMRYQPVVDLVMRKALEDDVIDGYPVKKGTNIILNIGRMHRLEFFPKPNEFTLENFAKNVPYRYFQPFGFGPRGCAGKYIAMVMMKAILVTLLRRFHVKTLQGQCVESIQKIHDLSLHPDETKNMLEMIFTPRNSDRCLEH
# [8] = biological target: Estrogen receptor (Homo sapiens) (UniProt P03372); assay: qHTS assay to identify small molecule antagonists of the estrogen receptor alpha (ER-alpha) signaling pathway (AID 743069; active = well fitted curve in the direction sought with a large enough effect in the signal ratio in the repeat runs, not every such curve was filed as active; inconclusive = weak or mixed curves, or effect the other way; inactive = no such curve, though single readings can be large or run the other way; the % refers to the signal ratio; note: potency is the fitted concentration of half-maximal effect)
# Procedure, shortened: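 Antagonist mode: compounds in DMSO were co-added with 17beta-estradiol to ER-alpha-bla HEK293 cells (2% charcoal-stripped serum) and left 18 h at 37C. Reporter inhibition was measured as FRET fluorescence after 2 h LiveBLAzer substrate at room temperature.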
# [9] = biological target: Estrogen receptor (Homo sapiens) (UniProt P03372); assay: qHTS assay to identify small molecule agonists of the estrogen receptor alpha (ER-alpha) signaling pathway using the BG1 cell line (AID 743079); note: nearly all actives have a fitted effect of over 20% in size; note: potency is the fitted concentration of half-maximal effect
SMILES,Potency [1],Potency [2],Potency [3],Potency [4],Potency [5],Potency [6],Potency [7],Potency (Aromatase (Homo sapiens)),Potency [8],Potency [9]
c1ccoc1,inactive,inactive,inactive,inactive,inactive,inactive,inactive,inactive,,
O=[N+]([O-])c1ccccc1CCl,inactive,inactive,inactive,inactive,inactive,,inactive,inactive,inactive,inactive
NNC(=O)c1cccnc1,inactive,inactive,inactive,inactive,inactive,inactive,inactive,inactive,inactive,
CCOP(=O)(OCC)Oc1ccc([N+](=O)[O-])cc1,inactive,inactive,inactive,inactive,,,inactive,,,
BrCC(Br)C1CCC(Br)C(Br)C1 (centres undefined),68.2 µM (active),48.3 µM (active),inactive,inactive,,,inactive,inactive,,
CNP(=O)(OC)Oc1ccc(C(C)(C)C)cc1Cl (centres undefined),inactive,inactive,inactive,inactive,inactive,inactive,inactive,inactive,,inactive
CCCCNP(N)(N)=S,inactive,inactive,inactive,inactive,inactive,inactive,inactive,inactive,inactive,
[O-][Cl+]O,inactive,inactive,inactive,,inactive,inactive,inactive,inactive,inactive,inactive
COCCOCCO,30.6 µM (active),48.6 µM (active),inactive,,inactive,inactive,,inactive,inactive,inactive
CCCC(=O)Cl,inactive,inactive,inactive,inactive,inactive,inactive,inactive,inactive,inactive,inactive
C[N+](C)(C)CCCl,inactive,inactive,inactive,inactive,,inactive,inactive,inactive,inactive,inactive
CC(C)O.CC(C)O.OCCN(CCO)CCO.OCCN(CCO)CCO.[Ti],inactive,inactive,inactive,inactive,,,inactive,,,
c1ccc(C2CC2)c(OCC2=NCCN2)c1,inactive,inactive,inactive,inactive,inactive,inactive,,inactive,inactive,inactive
O=[N+]([O-])c1ccc(F)c([N+](=O)[O-])c1,inactive,61.7 µM (active),inactive,inactive,inactive,,18.8 µM (active) and 49 µM (active),inactive,,
CC1(C)[C@H](C=C(Cl)Cl)[C@@H]1C(=O)O[C@@H](C#N)c1cccc(Oc2ccccc2)c1,inactive,inactive,inactive,inactive,inactive,inactive,inactive,inactive,inactive,
Cl/C=C\Cl,inactive,inactive,inactive,inactive,inactive,,inactive,inactive,inactive,inactive
O=[Se]=O,inactive,21.5 µM (active),inactive,,inactive,,19.2 µM (active),inactive,6.12 µM [inconclusive] (active),
O=C(NC(=O)c1c(F)cccc1F)Nc1ccc(OC(F)(F)C(F)OC(F)(F)F)c(Cl)c1 (centres undefined),inactive,inactive,inactive,inactive,,inactive,inactive,inactive,,inactive
COCC(C)N(C(=O)CCl)c1c(C)csc1C (centres undefined),inactive,inactive,inactive,inactive,inactive,inactive,inactive,inactive and 34.4 µM (active),inactive and 30.9 µM [inconclusive] (active),inactive
Oc1ccc(Cl)c(Cl)c1Cl,inactive,inactive,inactive,inactive,,,inactive,inactive,,
O=C1CN=C(c2ccccc2)c2cc(Cl)ccc2N1CC1CC1,inactive,21.1 µM (active) and 51 µM (active),inactive,inactive,,,inactive,inactive,,
CCOC(=O)COc1cc(-c2nn(C)c(OC(F)F)c2Cl)c(F)cc1Cl,inactive,inactive,inactive,inactive,,,,inactive,,

SMILES,Potency [1],Potency [2],Potency [3],Potency [4],Potency [5],Potency [6],Potency [7],Potency (Aromatase (Homo sapiens)),Potency [8],Potency [9]
Nc1nc(N)nc(N)n1,inactive,inactive,inactive,inactive,,,inactive,inactive,,
CC(=O)c1cc2c(cc1C)C(C)(C)C(C)CC2(C)C (centres undefined),inactive,inactive,inactive,inactive,,,inactive,54.5 µM (active),,
CCC(Br)(CC)C(=O)NC(N)=O,inactive,inactive,inactive,inactive,,,inactive,inactive,,
CCCCCCCCCC(=O)O[C@H]1CC[C@H]2[C@@H]3CCC4=CC(=O)CC[C@@H]4[C@H]3CC[C@]12C,inactive,inactive,inactive,,0.848 µM [inconclusive] (active),inactive,inactive,inactive,,0.188 µM (active)
CC(C)N(CCC(C(N)=O)(c1ccccc1)c1ccccn1)C(C)C (centres undefined),inactive,inactive,inactive,inactive,,,inactive,inactive,,
COc1nn(C(=O)NS(=O)(=O)c2ccccc2OC(F)(F)F)c(=O)n1C,inactive,inactive,inactive,inactive,,,inactive,inactive,,
Cc1ccccc1CCl,inactive,inactive,inactive,inactive,,,inactive,inactive,,
COC(=O)C(Br)CBr (centres undefined),inactive,inactive,,inactive,inactive,inactive,inactive,inactive,inactive,inactive
CCCCCCCCOC(=O)c1ccc(C(=O)OCCCCCCCC)c(C(=O)OCCCCCCCC)c1,inactive,inactive,inactive,inactive,,,inactive,inactive,,
O=C1c2ccccc2C(=O)C1C(=O)C(c1ccccc1)c1ccccc1,inactive,inactive,inactive,inactive,,,inactive,inactive,,
CO/C=C(/C(=O)OC)c1ccccc1COc1cccc(C(F)(F)F)n1,inactive,0.432 µM (active),inactive,,1.38 µM [inconclusive] (active),2.17 µM (active),,68.5 µM (active),,
CC[C@H]1C[C@H]2[C@@H]3CCC4=CC(=O)CC[C@@H]4[C@H]3CC[C@]2(C)[C@H]1O,inactive,21.1 µM (active),inactive,,inactive,,,inactive,,10.6 µM (active)
O=Cc1ccc(Cl)cc1Cl,inactive,inactive,inactive,inactive,,,inactive,inactive,,
CC/C(=N\OC/C=C/Cl)C1=C(O)CC(C2CCOCC2)CC1=O (centres undefined),inactive,inactive,inactive,inactive,,,inactive,inactive,,
O=S(=O)(Cl)c1ccccc1,inactive,inactive,inactive,inactive,,,inactive,inactive,,
CO/N=C(/C(=O)OC)c1ccccc1COc1ccccc1C,inactive,3.06 µM (active),inactive,,,,inactive,,,inactive
C=CC[C@]1(O)CC[C@H]2[C@@H]3CCC4=CC(=O)CCC4=C3C=C[C@@]21C,inactive,10.6 µM (active),inactive,,1.69 µM [inconclusive] (active),29.8 µM (active),inactive,,,1.33 µM (active)
CC(C)(CCl)C(=O)Cl,inactive,inactive,inactive,inactive,,,inactive,inactive,,
CCOP(O)OCC,inactive,inactive,inactive,,,,inactive,inactive,,
Clc1cccc2ccccc12,inactive,inactive,inactive,inactive,,,inactive,inactive,,
CCCCOC(=O)c1ccccc1C(=O)OCc1ccccc1,inactive,inactive,inactive,inactive,,,inactive,inactive,,
CCOS(C)(=O)=O,inactive,inactive,inactive,inactive,,,inactive,inactive,,

SMILES,Potency [1],Potency [2],Potency [3],Potency [4],Potency [5],Potency [6],Potency [7],Potency (Aromatase (Homo sapiens)),Potency [8],Potency [9]
NS(=O)(=O)C(F)(F)C(F)(F)C(F)(F)C(F)(F)C(F)(F)C(F)(F)C(F)(F)C(F)(F)F,61.1 µM (active),61.1 µM (active),inactive,,43.6 µM [inconclusive] (active),,,inactive,,inactive
NCC(CC(=O)O)c1ccc(Cl)cc1 (centres undefined),inactive,inactive,inactive,inactive,,,inactive,inactive,,
O=C(O)C(F)(F)C(F)(F)C(F)(F)C(F)(F)C(F)(F)C(F)(F)C(F)(F)C(F)(F)C(F)(F)C(F)(F)F,inactive,inactive,inactive,,,,inactive,inactive,,
C=COC(C)=O,inactive,inactive,inactive,inactive,,,inactive,inactive,,
O=S1(=O)OC(c2cc(Br)c(O)c(Br)c2)(c2cc(Br)c(O)c(Br)c2)c2ccccc21,49.9 µM (active),28.1 µM (active),inactive,,inactive,,22.3 µM (active),22.3 µM (active),,
O=C1C(Cl)C(CCl)CN1c1cccc(C(F)(F)F)c1 (centres undefined),inactive,inactive,inactive,inactive,,,inactive,inactive,,
CC1C(=O)C[C@]2(C(C)C)C[C@H]12 (some centres undefined),inactive,inactive,inactive,,,,inactive,inactive,,
O=C(NC(=O)c1c(F)cccc1F)Nc1cc(Cl)c(Oc2ncc(C(F)(F)F)cc2Cl)c(Cl)c1,58.5 µM (active),8.27 µM (active),inactive,,inactive,,inactive,,,
COC1=CC(=O)O[C@@H](CCc2ccccc2)C1,inactive,inactive,inactive,inactive,,,inactive,inactive,,
CN1C(=O)NC(=O)C(C)(C2=CCCCC2)C1=O (centres undefined),inactive,inactive,inactive,inactive,,,inactive,inactive,,
C=CC(C)=O,inactive,,,inactive,inactive,inactive,inactive,inactive,inactive,inactive
CCOP(=S)(OCC)Oc1nc(Cl)c(Cl)cc1Cl,inactive,,inactive,inactive,inactive,inactive,inactive,inactive,inactive,inactive
CC(O)(CS(=O)(=O)c1ccc(F)cc1)C(=O)Nc1ccc(C#N)c(C(F)(F)F)c1 (centres undefined),inactive,,inactive,inactive,inactive,29.8 µM (active),inactive,inactive,,inactive
COC(=O)C(C)N(C(=O)Cc1ccccc1)c1c(C)cccc1C (centres undefined),,61.1 µM (active),inactive,inactive,inactive,inactive,inactive,inactive,inactive,inactive
Cn1cc[n+](C)c1 (tested in a mixture with another compound),,inactive,inactive,inactive,inactive,inactive,inactive,inactive,inactive,inactive
Cc1ccc2ccccc2c1,,inactive,inactive,inactive,inactive,inactive,inactive,inactive,inactive,inactive
COP(=S)(Oc1cc(Cl)c(Br)cc1Cl)c1ccccc1 (centres undefined),,61.1 µM (active),inactive,inactive,inactive,inactive,inactive,,inactive,inactive
C=CC(=O)OCC(C)C,,inactive,inactive,inactive,inactive,inactive,inactive,inactive,inactive,inactive
CCC(COC(=O)c1cc(OC)c(OC)c(OC)c1)(c1ccccc1)N(C)C (centres undefined),inactive,,inactive,inactive,,,inactive,,,
O=C1NCN(c2ccccc2)C12CCN(CCCOc1ccc(F)cc1)CC2,13.3 µM (active),16.8 µM (active),,inactive,inactive,,,16.8 µM (active),10.7 µM [inconclusive] (active),
